Assay results reported in PubChem BioAssay.
Activity calls are given as the source filed them. Unless noted, how the calls were made is not given here.

Assays:
[1] = anti-His antibody binders, primary screen, artefact control for SMM control protein annotation, biochemical, small-molecule microarray, 635 nm fluorescence (AID 1128); conditions: anti-His Alexa647 antibody binding, higher = more signal;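 further: score merges feature fluorescence with signal-to-noise for each printed compound spot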
[2] = test system: Human papillomavirus type 1a E7 protein (residues 1-88); assay: HPV1a E7 small-molecule binders, primary screen, biochemical, small-molecule microarray, residues 1-88, 635 nm (AID 1129); conditions: small-molecule microarray binding, fluorescence 635 nm; higher = more signal
[3] = biological target: Focal adhesion kinase 1 (Homo sapiens) (UniProt Q05397); assay: small-molecule microarray binders of FAK, primary screen, biochemical, 635/667 nm fluorescence, BSA, DTT (AID 1130); conditions: PTK2 binding, 635 nm fluorescence, higher = more signal;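 further: composite of spot emission at 667 nm and signal to noise over triplicate slides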
[4] = test system: Fibrinogen (Alexa647-labelled); assay: fibrinogen binders on compound microarrays, profiling panel, artefact control for SMM control-protein annotation, biochemical, small-molecule microarray, 635/667 nm fluorescence (AID 1131); conditions: fibrinogen-A647 binding fluorescence, higher = more signal;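 further: z-score merges 667 nm fluorescence with per-spot signal-to-noise over triplicate slides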
[5] = biological target: Follistatin (Homo sapiens) (UniProt P19883); assay: follistatin binders on small-molecule microarrays, primary screen, biochemical, small-molecule microarray, 635/667 nm fluorescence (AID 1132); conditions: FST binding, 635 nm fluorescence, higher = more signal
[6] = biological target: Fibroblast growth factor 2 (Homo sapiens) (UniProt P09038); assay: FGF2 binders on small-molecule microarrays, primary screen, biochemical, small-molecule microarray, 635/667 nm fluorescence (AID 1133); conditions: small-molecule microarray binding, FGF2, fluorescence 635/667; higher = more signal
[7] = mitochondrial membrane potential change in A549 cells, profiling panel, cell-based, JC-1 fluorescence, basal, 24 h, 100 nL (AID 1138); conditions: higher = more signal;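 further: A549 lung adenocarcinoma cells under basal conditions with no added stimulus; test concentration not given here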
Lefty1 = Lefty1 binders on small-molecule microarrays, primary screen, biochemical, small-molecule microarray, 635/667 nm fluorescence (AID 1139); conditions: small-molecule microarray binding, fluorescence 635/667; higher = more signal
[8] = test system: wheat germ agglutinin (Triticum aestivum), Alexa647-labelled; assay: wheat germ agglutinin binders on compound microarrays, profiling panel, artefact control for SMM control-protein annotation, biochemical, small-molecule microarray, 635/667 nm fluorescence (AID 1140); conditions: WGA-A647 binding, 635 nm fluorescence, higher = more signal;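 further: score merges 667 nm feature emission with signal to noise over triplicate slides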
[9] = biological target: Luciferin 4-monooxygenase (Photinus pyralis) (UniProt P08659); assay: firefly luciferase enzyme inhibitors, primary screen, biochemical, luminescence, purified enzyme, 2006 set (AID 1141); conditions: SteadyGlo luminescence, 30 min, higher = more signal, called active from +8 up or from −8 down;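 further: cell-free assay with purified firefly luciferase at 100 ng per well in PBS; test concentration not given here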
[10] = test system: Wnt5a (protein binding on small-molecule microarray); assay: Wnt5a binders on small-molecule microarray, primary screen, biophysical, 635/667 nm fluorescence (AID 1142); conditions: 635 nm fluorescence, higher = more signal;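 further: fluorescence read at 667 nm with signal to noise per printed feature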
[11] = cell viability in Huh7 cells, primary screen, cytotoxicity control for HCV replication inhibitor project, CellTiter-Glo luminescence, basal, 48 h (AID 1143); conditions: Huh7 HCV replicon, higher = more signal, called active from +8 up or from −8 down;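 further: Huh7 hepatoma cells carrying a hepatitis C replication reporter with no stimulus; test concentration not given here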
[12] = P. aeruginosa biofilm formation inhibitors, primary screen, PAO1 strain, BacTiter-Glo luminescence, LB-PBS (AID 1144); conditions: 12 h, higher = more signal
[13] = CREB reporter modulators without forskolin, primary screen, cell-based, PC12, CRE-LacZ reporter, unstimulated (AID 1145); conditions: no forskolin, luminescence, 4.5 h, higher = more signal, called active from +8 up or from −8 down
[14] = CREB reporter modulators under forskolin, primary screen, cell-based, PC12, CRE-LacZ reporter, forskolin-stimulated (AID 1146); conditions: luminescence, 4.5 h, higher = more signal, called active from +8 up or from −8 down;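 further: PC12 cells with 6xCRE LacZ reporter stimulated by forskolin 10 µM; beta-galactosidase reporter signal reflecting CREB driven transcription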
[15] = biological target: Streptavidin (Streptomyces avidinii) (UniProt P22629); assay: streptavidin binders on small-molecule microarray, primary screen, artefact control for SMM compound annotation, biophysical, 635/667 nm fluorescence (AID 1147); conditions: streptavidin binding, higher = more signal;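 further: signal reflects streptavidin binding to arrayed compounds as a control protein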
[16] = small-molecule binders of probe aInhba, primary screen, biochemical, small-molecule microarray, 635/667 nm fluorescence (AID 1148); conditions: higher = more signal;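 further: score merges 667nm spot fluorescence with signal-to-noise for antibody binding to printed compounds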
Torsin-1A (Homo sapiens) [17] = biological target: Torsin-1A (Homo sapiens) (UniProt O14656); assay: torsin A binders from cell lysate, primary screen, small-molecule microarray, wild-type, 635/667 nm (AID 1149); conditions: COS7 hTOR1A-WT lysate, 635 nm fluorescence, higher = more signal
Torsin-1A (Homo sapiens) [18] = biological target: Torsin-1A (Homo sapiens) (UniProt O14656); assay: small-molecule binders of mutant TOR1A in lysate, primary screen, cell lysate, small-molecule microarray, COS7 lysate, 635/667 nm fluorescence (AID 1150); conditions: COS7 hTOR1A mutant lysate, 635 nm fluorescence, higher = more signal;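 further: score pools 667 nm emission and signal to noise measuring lysate protein binding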
[19] = test system: Sonic hedgehog protein (Shh); assay: small-molecule binders of Shh protein, primary screen, biochemical, small-molecule microarray, 635/667 nm fluorescence (AID 1151); conditions: small-molecule microarray binding, 635 nm fluorescence; higher = more signal;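 further: Shh protein binding to compounds spotted on small-molecule microarray slides; score combines spot fluorescence intensity with signal-to-noise across triplicate slides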

Sequence of Fibroblast growth factor 2 (Homo sapiens) (P09038 whole entry, looked up): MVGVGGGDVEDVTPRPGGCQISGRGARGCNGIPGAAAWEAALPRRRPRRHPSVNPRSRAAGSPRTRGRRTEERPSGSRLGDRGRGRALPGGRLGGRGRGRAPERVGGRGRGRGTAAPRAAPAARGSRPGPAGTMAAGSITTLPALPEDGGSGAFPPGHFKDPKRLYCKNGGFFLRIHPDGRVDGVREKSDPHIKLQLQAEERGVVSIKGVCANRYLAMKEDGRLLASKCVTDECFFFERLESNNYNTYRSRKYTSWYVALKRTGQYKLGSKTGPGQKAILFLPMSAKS
Sequence of Luciferin 4-monooxygenase (Photinus pyralis) (P08659 whole entry, looked up): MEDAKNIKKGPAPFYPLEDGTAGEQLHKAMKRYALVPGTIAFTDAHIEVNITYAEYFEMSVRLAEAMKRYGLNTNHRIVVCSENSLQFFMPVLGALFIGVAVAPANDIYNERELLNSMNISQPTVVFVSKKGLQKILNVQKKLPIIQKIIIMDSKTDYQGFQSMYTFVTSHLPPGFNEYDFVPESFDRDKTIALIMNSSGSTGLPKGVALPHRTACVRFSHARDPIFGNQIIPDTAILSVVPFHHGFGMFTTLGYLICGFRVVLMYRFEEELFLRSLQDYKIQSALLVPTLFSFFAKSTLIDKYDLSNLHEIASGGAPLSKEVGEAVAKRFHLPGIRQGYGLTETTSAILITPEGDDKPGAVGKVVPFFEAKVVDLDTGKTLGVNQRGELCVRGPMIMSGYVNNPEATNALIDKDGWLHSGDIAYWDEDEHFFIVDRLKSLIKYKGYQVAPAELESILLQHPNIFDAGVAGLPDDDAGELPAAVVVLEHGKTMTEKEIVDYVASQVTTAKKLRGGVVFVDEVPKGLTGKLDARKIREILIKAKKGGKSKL
Sequence of Torsin-1A (Homo sapiens) (O14656 whole entry, looked up): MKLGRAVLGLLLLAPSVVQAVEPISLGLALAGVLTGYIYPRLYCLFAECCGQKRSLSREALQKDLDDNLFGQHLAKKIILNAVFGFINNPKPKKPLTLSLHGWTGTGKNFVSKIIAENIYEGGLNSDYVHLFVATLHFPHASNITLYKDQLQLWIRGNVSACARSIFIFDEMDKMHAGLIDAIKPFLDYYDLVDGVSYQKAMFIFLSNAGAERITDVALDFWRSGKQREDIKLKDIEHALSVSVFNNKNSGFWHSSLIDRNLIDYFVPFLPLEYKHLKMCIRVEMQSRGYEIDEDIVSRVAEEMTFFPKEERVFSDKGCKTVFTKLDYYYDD
Sequence of Streptavidin (Streptomyces avidinii) (P22629 whole entry, looked up): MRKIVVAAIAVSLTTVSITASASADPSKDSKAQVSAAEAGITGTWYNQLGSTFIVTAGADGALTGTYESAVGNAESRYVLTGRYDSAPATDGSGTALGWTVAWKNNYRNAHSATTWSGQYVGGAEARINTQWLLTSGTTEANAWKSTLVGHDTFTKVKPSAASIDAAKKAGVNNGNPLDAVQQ
Sequence of Focal adhesion kinase 1 (Homo sapiens) (Q05397 whole entry, looked up): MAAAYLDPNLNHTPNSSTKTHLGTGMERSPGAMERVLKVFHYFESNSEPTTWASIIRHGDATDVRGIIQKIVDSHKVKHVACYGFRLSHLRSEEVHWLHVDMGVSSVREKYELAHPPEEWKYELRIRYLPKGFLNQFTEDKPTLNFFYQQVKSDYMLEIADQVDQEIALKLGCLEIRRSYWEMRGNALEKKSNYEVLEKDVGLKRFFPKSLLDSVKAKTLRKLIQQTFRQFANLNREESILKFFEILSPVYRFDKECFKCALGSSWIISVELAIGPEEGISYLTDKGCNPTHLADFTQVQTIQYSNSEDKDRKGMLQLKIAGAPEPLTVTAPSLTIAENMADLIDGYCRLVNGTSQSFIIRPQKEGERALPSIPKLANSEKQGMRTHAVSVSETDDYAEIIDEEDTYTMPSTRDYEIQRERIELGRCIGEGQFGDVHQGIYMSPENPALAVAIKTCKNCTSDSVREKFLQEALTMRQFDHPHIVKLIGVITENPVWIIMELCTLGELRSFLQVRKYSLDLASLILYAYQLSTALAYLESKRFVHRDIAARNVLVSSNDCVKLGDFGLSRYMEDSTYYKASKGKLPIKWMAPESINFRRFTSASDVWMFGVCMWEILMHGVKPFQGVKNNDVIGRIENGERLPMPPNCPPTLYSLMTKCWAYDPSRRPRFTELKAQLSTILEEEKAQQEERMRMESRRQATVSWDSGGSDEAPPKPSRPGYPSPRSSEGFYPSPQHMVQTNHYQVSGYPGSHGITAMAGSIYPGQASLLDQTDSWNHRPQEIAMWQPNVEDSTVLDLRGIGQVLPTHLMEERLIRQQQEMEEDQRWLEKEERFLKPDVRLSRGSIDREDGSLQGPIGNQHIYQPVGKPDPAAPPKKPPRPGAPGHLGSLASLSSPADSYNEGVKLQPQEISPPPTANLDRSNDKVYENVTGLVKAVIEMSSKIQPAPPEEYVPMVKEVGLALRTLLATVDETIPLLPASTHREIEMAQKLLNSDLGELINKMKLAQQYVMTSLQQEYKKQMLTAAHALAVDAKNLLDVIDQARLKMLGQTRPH
Sequence of Follistatin (Homo sapiens) (P19883 whole entry, looked up): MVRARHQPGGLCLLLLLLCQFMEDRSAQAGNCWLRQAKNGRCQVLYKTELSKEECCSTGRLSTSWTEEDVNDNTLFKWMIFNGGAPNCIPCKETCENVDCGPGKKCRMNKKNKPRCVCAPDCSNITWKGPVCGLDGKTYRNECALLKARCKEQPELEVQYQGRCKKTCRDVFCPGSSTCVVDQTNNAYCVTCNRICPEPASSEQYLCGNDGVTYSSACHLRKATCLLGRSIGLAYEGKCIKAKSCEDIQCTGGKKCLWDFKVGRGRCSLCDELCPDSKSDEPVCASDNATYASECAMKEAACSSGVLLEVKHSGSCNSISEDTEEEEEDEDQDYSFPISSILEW

Structure (SMILES): COc1cc(CO)cc(I)c1O[C@H]1C=C(C(=O)NCCO)C[C@@H](NCc2ccc(F)cc2)[C@@H]1O
- composite z-score [1]: -1
- composite z-score [2]: 0.822
- composite z-score [3]: -0.123
- composite z-score [4]: 0.619
- composite z-score [5]: 0.951
- composite z-score [6]: 1.03
- z-score [7]: 1.18
- composite z-score (Lefty1): 1.01
- composite z-score [8]: 0.518
- z-score [9]: -0.0701 (inactive)
- composite z-score [10]: 0.617
- z-score [11]: -1.76 (inactive)
- z-score [12]: -0.613 (inactive)
- z-score [13]: 10 (active)
- z-score [14]: -1.05 (inactive)
- composite z-score [15]: -0.156
- composite z-score [16]: -0.101
- composite z-score (Torsin-1A (Homo sapiens) [17]): 0.0626
- composite z-score (Torsin-1A (Homo sapiens) [18]): 0.0975
- composite z-score [19]: 0.591

Structure (SMILES): COC(=O)C(CC#Cc1ccc2c(c1)[C@]1(C(=O)N2)[C@H](C(=O)N2CCN(c3ncccn3)CC2)[C@H]2C(=O)O[C@H](c3ccccc3)[C@H](c3ccccc3)N2[C@@H]1c1ccc(OCCO)cc1)C(=O)OC
- composite z-score [1]: 2.65
- composite z-score [2]: 1.25
- composite z-score [3]: 0.179
- composite z-score [4]: 0.982
- composite z-score [5]: 1.38
- composite z-score [6]: 1.63
- z-score [7]: -1.35
- composite z-score (Lefty1): 1.31
- composite z-score [8]: 1.03
- z-score [9]: -1.22 (inactive)
- composite z-score [10]: 0.545
- z-score [11]: -1.02 (inactive)
- z-score [12]: -0.99 (inactive)
- z-score [13]: -0.671 (inactive)
- z-score [14]: -0.772 (inactive)
- composite z-score [15]: 0.736
- composite z-score [16]: 0.109
- composite z-score (Torsin-1A (Homo sapiens) [17]): 0.393
- composite z-score (Torsin-1A (Homo sapiens) [18]): 0.798
- composite z-score [19]: 2.23

Structure (SMILES): CCCCN1CC=CC23O[C@@H]4/C=C\CCC(C)OC(=O)C4[C@H]2C(=O)N(C(CO)C(C)C)[C@@H]3C1=O (stereo not given in full)
- composite z-score [1]: -0.0545
- composite z-score [2]: -0.205
- composite z-score [3]: -0.35
- composite z-score [4]: -0.188
- composite z-score [5]: 0.508
- composite z-score [6]: 0.149
- z-score [7]: -0.0444
- composite z-score (Lefty1): 0.774
- composite z-score [8]: -0.0541
- z-score [9]: 0.323 (inactive)
- composite z-score [10]: -0.0931
- z-score [11]: 0.415 (inactive)
- z-score [12]: 0.524 (inactive)
- z-score [13]: -0.895 (inactive)
- z-score [14]: -0.651 (inactive)
- composite z-score [15]: -0.271
- composite z-score [16]: -0.128
- composite z-score (Torsin-1A (Homo sapiens) [17]): 0.624
- composite z-score (Torsin-1A (Homo sapiens) [18]): 0.517
- composite z-score [19]: 1.42

Structure (SMILES): C[C@]1(C(=O)NC2CC2)c2ccccc2C(=O)N(Cc2ccccc2)[C@H]1c1ccc(CO)cc1
- composite z-score [1]: -1.12
- composite z-score [2]: -1.29
- composite z-score [3]: 0.874
- composite z-score [4]: -2.17
- composite z-score [5]: -0.271
- composite z-score [6]: -0.517
- z-score [7]: -0.153
- composite z-score (Lefty1): -1.5
- composite z-score [8]: -1.15
- z-score [9]: -0.347 (inactive)
- composite z-score [10]: -0.228
- z-score [11]: -4.5 (inactive)
- z-score [12]: -0.483 (inactive)
- z-score [13]: 0.0279 (inactive)
- z-score [14]: -0.957 (inactive)
- composite z-score [15]: -0.854
- composite z-score [16]: 0.0028
- composite z-score (Torsin-1A (Homo sapiens) [17]): 0.249
- composite z-score (Torsin-1A (Homo sapiens) [18]): -0.489
- composite z-score [19]: -1.3

Structure (SMILES): CC(CO)N1C(=O)[C@@H]2[C@H]3C(=O)OCC=C[C@H]3OC23C=CCN(Cc2ccccc2)C(=O)[C@@H]13 (stereo not given in full)
- composite z-score [1]: 0.543
- composite z-score [2]: -0.696
- composite z-score [3]: 0.769
- composite z-score [4]: -0.854
- composite z-score [5]: -0.139
- composite z-score [6]: -0.173
- z-score [7]: -0.376
- composite z-score (Lefty1): -0.279
- composite z-score [8]: 0.22
- z-score [9]: -3.05 (inactive)
- composite z-score [10]: 0.0691
- z-score [11]: 0.0021 (inactive)
- z-score [12]: -1.11 (inactive)
- z-score [13]: -1.44 (inactive)
- z-score [14]: -1.08 (inactive)
- composite z-score [15]: -0.245
- composite z-score [16]: -0.21
- composite z-score (Torsin-1A (Homo sapiens) [17]): -1.32
- composite z-score (Torsin-1A (Homo sapiens) [18]): -0.14
- composite z-score [19]: -0.0627
